Screening data as filed in PubChem.
ERp5 inh: ERp5 (human) disulfide isomerase inhibition; Q15084; ERp5 insulin aggregation, absorbance 650 nm, 90 min; inhibition, % at 9.99 µM; 0.05% of 350,000 active; AID 651711;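 active = mean replicate inhibition above about 25%, with every replicate also reaching it, limit read from the data, passing the limit was not always enough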
Target sequence (Q15084 whole entry, looked up): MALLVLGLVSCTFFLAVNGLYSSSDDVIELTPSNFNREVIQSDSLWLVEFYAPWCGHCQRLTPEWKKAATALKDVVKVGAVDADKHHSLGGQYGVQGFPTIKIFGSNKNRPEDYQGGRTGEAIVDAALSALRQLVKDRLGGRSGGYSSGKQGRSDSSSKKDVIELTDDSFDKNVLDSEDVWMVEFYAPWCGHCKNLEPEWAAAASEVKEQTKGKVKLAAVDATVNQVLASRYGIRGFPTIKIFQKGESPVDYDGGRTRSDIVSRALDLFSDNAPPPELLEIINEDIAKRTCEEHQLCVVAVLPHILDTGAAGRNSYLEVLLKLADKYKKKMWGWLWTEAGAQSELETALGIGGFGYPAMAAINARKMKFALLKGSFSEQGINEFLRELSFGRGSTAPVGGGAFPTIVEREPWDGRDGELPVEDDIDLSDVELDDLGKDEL
PvdQ acylase: blocks Pseudomonas aeruginosa PvdQ acylase activity. purified PvdQ acylase, fluorescence plate reader. inhibition, % at 10 µM. 0.063% of 340,000 active; in the data active = inhibition above about 30%, passing the limit was not always enough
Efflux pump mplx: antifungal efflux pump inhibition, Nile Red retention. S. cerevisiae Candida pump triplex. inhibition, % at 10 µM. 0.44% of 330,000 active;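 active = plate passing quality check with inhibition over a set limit, or well fluorescence over plate mean plus 4 SD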;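 also: Nile Red retained in pooled yeast measured as flow cytometry median fluorescence; higher means more Nile Red kept so more efflux inhibition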
Rtt109 Vps75: blocks Candida albicans Rtt109/Vps75 acetyltransferase activity. 0.16% of 330,000 active. purified Rtt109/Vps75, ThioGlo CoA-SH fluorescence, 4 h. inhibition, % at 34.9 µM. AID 540336. Q5AAJ8;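 active = inhibition of at least 50% in every replicate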
PDI turbidity: blocks human protein disulfide isomerase activity | P07237 | PDI insulin aggregation turbidity, A650, 90 min | inhibition, % at 10 µM | 0.052% of 350,000 active | AID 588391;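 active = mean inhibition across replicates of 30% or more, whatever share of single replicates reach that level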
Cmpd fluor yeast: counter-screen for efflux pump inhibitors: compound fluorescence; 4% of 1,700 active; shares compounds with Efflux pump mplx; S. cerevisiae AD/pABC3, flow cytometry; fluorescence ratio to DMSO, % at 10 µM; AID 588517;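 active = fluorescence ratio to DMSO above its plate's cutoff, the plate mean ratio plus 5 SD, cut at about 210% in these data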;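 also: unstained yeast with no Nile Red so the signal is compound autofluorescence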
CaMdr1 efflux inh: blocks the Candida albicans Mdr1 efflux pump in yeast. shares compounds with Efflux pump mplx. S. cerevisiae AD/CaMDR1, Nile Red efflux, flow cytometry. inhibition, % at 10 µM. 1% of 1,700 active; in the data active = inhibition above about 26%;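 also: higher means more Nile Red retained so more efflux inhibition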
Cdr2 pump inh: blocks the Candida albicans Cdr2 efflux pump in yeast | shares compounds with Efflux pump mplx | AID 588520 | S. cerevisiae AD/CaCDR2, Nile Red retention, flow cytometry | Nile Red retention ratio vs DMSO, % at 10 µM | 4% of 1,700 active; in the data active = Nile Red retention ratio vs DMSO above about 190%;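 also: higher ratio means more blocking of Cdr2 efflux of the dye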
Cdr1 pump inh: inhibitors of Candida albicans Cdr1 efflux pump | inhibition, % at 10 µM | AID 588522 | 1% of 1,700 active | shares compounds with Efflux pump mplx | S. cerevisiae AD/CaCDR1, Nile Red efflux, flow cytometry;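 active = inhibition above the screen-wide mean plus twice its standard deviation, cut at about 32% in these data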
A number is an active result; i = inactive; nt = no result given. In the library only some 0.54% were active in any assay of this set; here they are far more common.

SMILES	ERp5 inh	PvdQ acylase	Efflux pump mplx	Rtt109 Vps75	PDI turbidity	Cmpd fluor yeast	CaMdr1 efflux inh	Cdr2 pump inh	Cdr1 pump inh
Fc1ccc(-c2csc3[n+]2CCS3)cc1	nt	i	3.0	i	i	i	i	i	i
O=C(NC(=Nc1nc2ccccc2o1)NC(=O)c1ccccc1)c1ccccc1	nt	i	1.2	i	i	i	i	i	i
COc1cc(/C=C(\C#N)C(=O)c2c[nH]c3ccccc23)cc(OC)c1O	i	i	0.9	i	i	i	i	i	i
CCOCCCNC(=O)/C(C#N)=C/c1ccc(-c2ccc(S(=O)(=O)N3CCOCC3)cc2)o1	nt	i	i	i	i	nt	nt	nt	nt
N#Cc1ccc(-c2ccc3c(c2)[C@H]2[C@H](CCN2Cc2ccc4c(c2)OCO4)[C@H](CO)N3)cc1	i	nt	nt	nt	nt	nt	nt	nt	nt
COc1ccccc1CNC(=O)COc1ccccc1OC	nt	i	1.0	i	i	i	i	i	i
Nc1ccc2c3c(cccc13)CC2	nt	i	1.8	i	i	i	i	i	i
COC(=O)C[C@H]1CC[C@@H](NC(=O)Nc2ccc(C(F)(F)F)cc2)[C@H](CO)O1	i	nt	nt	nt	nt	nt	nt	nt	nt
O=C(Cn1cncn1)NCc1cccc2ccccc12	nt	i	0.9	i	i	i	i	i	i
CCOCCCNC(=O)/C(C#N)=C/c1ccc([N+](=O)[O-])o1	i	i	0.9	i	i	i	i	i	i
CO[C@H]1CN(C)C(=O)c2ccc(NS(=O)(=O)c3ccccc3F)cc2OC[C@H](C)NC[C@H]1C	i	nt	nt	nt	nt	nt	nt	nt	nt
COC(=O)CN1C(=S)N(c2ccc(Cl)cc2)C(=O)C1CC(=O)Nc1ccc(Cl)cc1 (stereo not given)	nt	i	0.5	i	i	i	i	i	i
Cc1ccc(OCC(=O)NNC(=O)CSc2ncc(C#N)c(N)n2)cc1	nt	i	18.0	i	i	i	i	i	i
Cn1c(N2CCN(C(=O)Nc3ccc(F)cc3)CC2)nc2ccccc21	nt	i	i	i	i	nt	nt	nt	nt
CCC1=NN2C(=N)/C(=C/c3c(C)nn(-c4ccccc4)c3Cl)C(=O)N=C2S1	i	i	22.7	i	i	i	i	i	i
S=C(NCc1ccccc1)N1CCc2ccccc2C1	i	i	i	i	i	i	i	i	i
Cc1ccc(-n2nc3c(=O)n(CCCC(=O)NCCc4ccccc4)nc(C)c3c2C)cc1	i	i	i	i	i	nt	nt	nt	nt
COc1ccccc1/C=C/C=C1N=C(/C=C/c2ccc(Cl)cc2)OC/1=O	nt	i	i	i	i	nt	nt	nt	nt
CC1(C)CC[C@]2(C(=O)O)CC[C@]3(C)C(=CCC4[C@@]5(C)CC[C@H](O)C(C)(C)C5CC[C@]43C)C2C1 (stereo not given in full)	i	i	1.4	i	i	i	i	i	i
O=C(c1ccc2c(c1)OCO2)N1CC(=O)N2[C@H](CO)[C@@H](c3ccc(C#CCC4CCCC4)cc3)[C@H]2C1	i	nt	nt	nt	nt	nt	nt	nt	nt
Cc1cccc(NC2=Nc3ccccc3N3C2=Nc2c(c(C)nn2-c2ccccc2)C3c2ccc(O)c(O)c2)c1 (stereo not given)	nt	i	i	i	i	nt	nt	nt	nt
O=C(c1cccc(F)c1)N1CCN(C(=O)c2cc3ncc(Br)cn3n2)CC1	nt	i	13.7	i	i	i	i	i	i
CCCNC(=O)N1CC2(CCN(C(=O)C3CCCCC3)CC2)c2c([nH]c3cc(OC)ccc23)[C@@H]1CO	i	nt	nt	nt	nt	nt	nt	nt	nt
CC(=O)Nc1ccc(NC(=O)Cc2ccc(F)cc2)cc1	nt	nt	1.1	nt	nt	i	i	i	i
O=C(Nc1ccccc1Cl)c1cc(S(=O)(=O)N2CCCCC2)ccc1N1CCOCC1	nt	i	1.2	60.0	i	i	i	i	i
SMILES	ERp5 inh	PvdQ acylase	Efflux pump mplx	Rtt109 Vps75	PDI turbidity	Cmpd fluor yeast	CaMdr1 efflux inh	Cdr2 pump inh	Cdr1 pump inh
Cc1ccc(NC(=O)c2cccc(S(=O)(=O)N(C)c3ccccc3)c2)cc1S(=O)(=O)N1CCOCC1	nt	i	8.0	i	i	i	i	i	i
COc1ccccc1S(=O)(=O)N[C@@H]1CC[C@H](CC(=O)NCc2cc(F)cc(F)c2)O[C@H]1CO	i	nt	nt	nt	nt	nt	nt	nt	nt
CCCCN=C(NNc1ccc(Br)cc1)C(=O)OCC	i	i	17	i	i	i	i	i	i
COc1cc(N2CCCC2)c(OC)cc1/C=C1/NC(=S)NC1=O	nt	i	0.5	i	i	289	i	i	i
O=C(C[C@@H]1C[C@@H]2c3cc(NC(=O)CC4CC4)ccc3O[C@@H]2[C@@H](CO)O1)NCc1cccnc1	i	nt	nt	nt	nt	nt	nt	nt	nt
O=C(/C=C/c1ccccc1Cl)NCCc1ccccc1	i	i	3.3	i	i	i	i	i	i
N=C(N)SCC1=CCS(=O)(=O)C1	i	i	0.8	i	i	i	i	i	i
CC1(C)CC[C@]2(C(=O)O)CC[C@]3(C)C(=CC[C@@H]4[C@@]5(C)CC[C@H](O)C(C)(C)[C@@H]5CC[C@]43C)[C@@H]2C1	i	i	i	i	i	nt	nt	nt	nt
Cc1ccccc1NC(=O)CCC(=O)N/N=C/c1cc([N+](=O)[O-])ccc1O	nt	i	i	i	i	nt	nt	nt	nt
Cc1ccc(Nc2c(-c3ccc(N4CCOCC4)cc3)nc3ncccn23)cc1	i	i	0.9	i	i	i	i	i	i
O=C(Cc1cccs1)N1CCN=C1SCc1ccccc1Cl	i	i	1.0	i	i	i	i	i	i
COc1ccccc1C(=O)NC(=Nc1nc2ccccc2o1)NC(=O)c1ccccc1OC	i	i	i	i	i	nt	nt	nt	nt
O=C(C[C@H]1CC[C@@H](NS(=O)(=O)c2ccc(F)cc2)[C@@H](CO)O1)NCc1ccccc1F	i	nt	nt	nt	nt	nt	nt	nt	nt
CN(C)c1ccc(/C=C/c2nc3ccccc3s2)cc1	nt	i	0.6	i	i	i	i	i	i
O=C(NN=Cc1cccc([N+](=O)[O-])c1)c1cc(-c2cccnc2)nc2ccccc12	i	i	i	i	i	nt	nt	nt	nt
CN1c2ccc(C#Cc3cccnc3)cc2[C@H]2[C@H](CCN2S(=O)(=O)c2ccc(F)cc2)[C@H]1CO	i	nt	nt	nt	nt	nt	nt	nt	nt
COc1ccc(NC(=O)COc2nsnc2N2CCCCC2)cc1	nt	i	9.0	i	i	i	i	i	i
CCOC(=O)c1c(C)c(C)n(Cc2cccc(OC)c2OC)c1C	i	i	14	i	i	i	i	i	i
Cc1ccc(NC(=S)NCc2ccc3c(c2)OCO3)cc1C	i	i	i	i	i	nt	nt	nt	nt
